Among the data in PubChem BioAssay (NCI) are growth values, retold here.

Each structure is given as a SMILES string. This is part of a sample that, as a whole, favours compounds with a hit. Of some 83,000 tested, about 20% had one in any assay.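 The endpoint reported here, percent growth, reads 100 for growth as untreated, 0 for no net growth and -100 for all cells dead.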 A number with no mark means an inactive call. Active and inactive are the calls of the source. How the source made its calls: active means growth percent below 10; inactive means the rest.

The test system of this assay is HL-60(TB) leukemia. Briefly: NCI-60 one-dose screen, 48 h (100 = growth as untreated, 0 = no growth, -100 = all killed). Conditions: 10 µM unless noted.
As to `O=C(/C(Br)=C/c1ccccc1)c1ccccc1`, the growth is -2.59% (active). Under `O=C1/C(=C/c2cn(-c3ccccc3)nc2-c2ccccc2)SC(=S)N1c1ccc(Cl)cc1` stands 86%; under `COc1cc(-c2ccc[nH]2)[nH]c1/C=C1\N=C(C)C(CC(=O)OCC(C)(C)C)=C1C`, -44.5% (active); under `COc1cccc(CCNc2ncnc3c2ncn3Cc2nnc3c4ccccc4c(Cl)nn23)c1`, 57.5%. For `COc1cc(/C=C/C(=O)/C=C/c2cc(OC)c3c(c2)OCO3)cc2c1OCO2`, the growth was 68.6%. With `CC(C)=CCc1cc(O)c(O)c2oc3cc(O)cc(O)c3c(=O)c12` the figure was 103%; with `N#CC(C#N)N=Nc1ccc(Cl)cc1`, -26.8% (active). With `Cc1ccc(/C=C(/C#N)n2nnc3cccc(F)c32)cc1` the figure was -18.2% (active); with `O=Cc1ccc(O)c(O)c1`, 88%. On to `CN(C)CCCn1c2c(c3cc(-c4ccco4)ccc3c1=O)C(=O)c1ccccc1-2`, for which the growth is 93.1%. With `COC(=O)c1c2c(c(C)[n+]([O-])c1C)C(=O)C(NCc1ccc(F)cc1)=CC2=O` the figure was -51.5% (active). With `COc1cc2c(c(OC)c1OC)CCC(c1cccc(C(=O)Nc3ccc(Br)cc3)c1)O2` (stereo unspecified) the figure was 73.1%. Under `COc1ccc(-c2cc(-c3ccccc3)nc(N3CCN(CCNc4ccnc5cc(Cl)ccc45)CC3)n2)cc1` stands -39.8% (active); under `CCC#CC[C@H](O)C/C=C1/C(=O)C=C[C@@H]1C/C=C\CCCC(=O)OC`, 2.22% (active); under `N#Cc1c(-c2ccc(Cl)cc2)nc(NN2C(=O)c3ccccc3C2=O)nc1N1CCOCC1`, 99.8%. For the compound `COc1cc(/C=C2\CN(S(=O)(=O)c3ccc(C)cc3)C/C(=C\c3cc(CN4CCOCC4)c(O)c(OC)c3)C2=O)cc(CN2CCOCC2)c1O`, the growth was -15.5% (active). With `CCCCNC(=O)Oc1ccc(/C(=C(\C)c2ccccc2)c2ccc(OCCN3CCCCC3)cc2)cc1` the figure was 49.4%; with `O=c1cc(C2NCCc3c2[nH]c2ccccc32)c2c(ccc3ccccc32)o1` (stereo unspecified), 48.5%; with `N#Cc1c(NC(=O)c2cccc(C(F)(F)F)c2)sc2c1CCC(=O)C2`, -8.73% (active).

Take `Nc1cc(-c2ccccc2)ccc1O`: the growth is 49.7%. With `O=[N+]([O-])c1cc(Cl)c2[nH]c3c(Cl)cc([N+](=O)[O-])cc3c2c1` the figure was -28.5% (active); with `Cc1cc(Nc2nc(N[C@@H](C)c3ncc(F)cn3)ncc2Cl)n[nH]1`, 54.2%; with `c1ccc2c3c([nH]c2c1)C(c1ccc(C2NCCc4c2[nH]c2ccccc42)cc1)NCC3` (stereo unspecified), -63.2% (active). With `COc1ccc(-c2cn3ccnc3c(-c3ccc4ncn(C5CCCCC5)c4c3)n2)cc1`, the growth is 1.36% (active). With `COc1cc(C2CC(c3c(C)[n+]([O-])c4ccccc4[n+]3[O-])=NN2)cc(OC)c1OC` (stereo unspecified) the figure was 97.8%; with `CC1=C[C@@H]2c3c(c(O)c(O)c4oc5cc(O)cc(O)c5c(=O)c34)[C@@H](c3cc(O)c(O)c4oc5cc(O)cc(O)c5c(=O)c34)[C@@H]2C(C)(C)C1`, -3.85% (active). With `COc1ccc(/C=C/c2c(C(=O)/C=C/c3ccc(F)cc3)c(C)nc3ccccc23)cc1` the figure was 24.2%; with `Cc1cc(NCCCN(C)C)c2ccc3c(ccc4c(NCCCN(C)C)cc(C)nc43)c2n1`, -60.2% (active); with `O=C(CN1C(=O)c2ccccc2S1(=O)=O)Nc1nc(-c2cc3ccccc3oc2=O)cs1`, 101%.

Take `CC1(C)CCc2cc(-c3ccn(S(=O)(=O)c4ccc(Cl)cc4)n3)ccc2O1`: the growth was 71.9%. Under `COc1ccc(C2C(c3ccccc3)C(=O)N2c2cc(OC)c(OC)c(OC)c2)cc1I` (stereo unspecified) stands -31.6% (active). Under `Cc1cc2nc(CN)[nH]c2cc1C` stands 96.6%. With `CSc1nc(Nc2cccc(NC(=O)/C(C#N)=C/c3c(Cl)cccc3Cl)c2)c(C#N)c(-c2cccc([N+](=O)[O-])c2)n1` the figure was 58.3%; with `COC(=O)[C@]12CC[C@@H](C)[C@H](C)[C@@H]1C1=CC[C@@H]3[C@@]4(C)C[C@@H](OC(C)=O)[C@H](OC(C)=O)[C@@](C)(COC(C)=O)[C@@H]4[C@H](O)C[C@@]3(C)[C@]1(C)CC2`, -10.2% (active); with `CCOC(=O)N1CCc2c(sc3c2C(=O)N[C@H](c2ccc(OC)cc2)N3)C1`, 99.8%. For `O=C(c1ccccc1)C(Nc1ccccc1)c1ccccc1` (stereo unspecified), the growth was 84%.
